According to PubChem BioAssay (NCATS):
Where “and” joins values, the source holds several entries; their conditions need not be identical. Equal entries are not always repeated. Records with an inconclusive call do not appear. Calls of active or inactive are those of the source. Calls come from the whole dose curve; as a rule, active = well fitted inhibition curve with a large enough effect; inconclusive = small, poorly fitted or top-dose-only effect; inactive = flat fitted curve, though single readings scatter.

Experiments:
TAB109 = experiment: qHTS profiling for inhibitors of Plasmodium falciparum proliferation (AID 504749);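 note: 0% = DMSO vehicle and full inhibition = artemisinin control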; details: P. falciparum in erythrocytes, SYBR Green DNA, 72 h; series mostly up to 28.7 µM
In short: (§1)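 Infected RBCs, 0.3% parasitemia/2.5% Hct final; cpd 72 h, 37 C, 5% CO2; lysis buffer with saponin/triton/SYBR Green I, o/n RT dark; FI 485/535; norm. to artemisinin (0.29 uM) and DMSO.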

TAB113 = experiment: as above; details: P. falciparum in erythrocytes, SYBR Green DNA, 72 h; series mostly up to 28.7 µM
In short: as §1

TAB165 = experiment: as above; details: P. falciparum in erythrocytes, SYBR Green DNA, 72 h; series mostly up to 28.7 µM
In short: as §1

W2 = experiment: as above; details: P. falciparum in erythrocytes, SYBR Green DNA, 72 h; series mostly up to 28.7 µM
In short: as §1

CRL-7250 = normal cell line; experiment: Cytotoxic Profiling of Annotated Libraries Using Quantitative High-Throughput Screening (AID 1296008); details: Five cell lines viability, CellTiter-Glo ATP luminescence, 48-72 h; max response: stronger effect = lower value; note: potency is the fitted concentration of half-maximal effect; for max response: % is set by controls: 0 for no effect and ±100 for the full control effect
In short: (§2)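 Cytotoxicity was measured as CellTiter-Glo ATP luminescence, read after 10 min at room temperature. Compound treatment of the cells lasted 48 or 72 hr at 37 degrees Celsius in a qHTS format.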

HEK293 = experiment: as above; details: Five cell lines viability, CellTiter-Glo ATP luminescence, 48-72 h; max response: stronger effect = lower value
In short: as §2

HaCat [1] = experiment: as above; details: Five cell lines viability, CellTiter-Glo ATP luminescence, 48-72 h; max response: stronger effect = lower value
In short: as §2

NIH3T3 = experiment: as above; details: Five cell lines viability, CellTiter-Glo ATP luminescence, 48-72 h; max response: stronger effect = lower value
In short: as §2

HACAT [2] = experiment: qHTS assay to identify novel small-molecules to repurpose for Merkel cell carcinoma treatment (AID 1296009); details: MCC and control cell lines, CellTiter-Glo viability, 72 h; at 44.8 µM (top of the series) unless noted
In short: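 72 hr, 37 degree celsius; NPC 8-pt / MIPE 11-pt dose response; compound pinned in DMSO; CellTiter-Glo, 10 min RT, luminescence; normalized to no-cell and DMSO controls.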

KB-3-1 = experiment: Cytotoxic Profiling of Annotated Libraries Using Quantitative High-Throughput Screening (AID 1296008); details: Five cell lines viability, CellTiter-Glo ATP luminescence, 48-72 h; max response: stronger effect = lower value; note: potency is the fitted concentration of half-maximal effect; for max response: % is set by controls: 0 for no effect and ±100 for the full control effect
In short: as §2
Note: nearly all actives have a fitted effect of over 60% in size.

O=C(O)CN1C(=O)c2cccc3cccc(c23)C1=O
inactive: Potency (TAB109) | Potency (TAB113) | Potency (TAB165) | Potency (W2) | max response (CRL-7250) -6.05% | outcome (HEK293) | outcome (HaCat [1]) | max response (NIH3T3) 0.928% | outcome (HACAT [2])

O=c1cc(CO)occ1O
inactive: Potency (TAB109) | Potency (TAB113) | Potency (TAB165) | Potency (W2) | max response (CRL-7250) -3.51% | outcome (HEK293) | max response (HaCat [1]) 2.79% | max response (KB-3-1) 1.74% and -12.5% | max response (NIH3T3) -2.71%

O=S(=O)(O)NC1CCCCC1
inactive: Potency (TAB109) | Potency (TAB113) | Potency (TAB165) | max response (CRL-7250) -7.57% | outcome (HEK293) | outcome (HaCat [1]) | max response (NIH3T3) 1.01% | outcome (HACAT [2])

NS(=O)(=O)c1cc2c(cc1Cl)NC(CSCc1ccccc1)=NS2(=O)=O
inactive: Potency (TAB109) | Potency (TAB113) | Potency (TAB165) | Potency (W2) | max response (CRL-7250) -1.78% | outcome (HEK293) | max response (HaCat [1]) -9.13% | max response (KB-3-1) 1.03% | outcome (NIH3T3)

CCCOC(=O)c1ccccc1
inactive: Potency (TAB109) | Potency (TAB113) | Potency (TAB165) | Potency (W2) | max response (CRL-7250) -5.05% | outcome (HEK293) | outcome (HaCat [1]) | max response (NIH3T3) 2.42% | outcome (HACAT [2])

CCn1cc(C(=O)O)c(=O)c2cnc(N3CCNCC3)nc21
inactive: Potency (TAB109) | Potency (TAB113) | Potency (TAB165) | Potency (W2) | max response (CRL-7250) -6.3% | outcome (HEK293) | max response (HaCat [1]) -4.47% | max response (KB-3-1) -0.342% | outcome (NIH3T3)

C=CCn1c(=O)n([C@@H]2O[C@H](CO)[C@@H](O)[C@H]2O)c2nc(N)[nH]c(=O)c21
inactive: max response (CRL-7250) -6.63% | outcome (HEK293) | outcome (HaCat [1]) | max response (NIH3T3) 4.38% | outcome (HACAT [2])

CC12CCC(CC1)C(C)(C)O2
inactive: Potency (TAB109) | Potency (TAB113) | Potency (TAB165) | Potency (W2) | max response (CRL-7250) 3.08% | outcome (HEK293) | max response (HaCat [1]) -2.38% | max response (KB-3-1) -7.48% | outcome (NIH3T3)

NC(=O)c1ncn([C@@H]2O[C@H](CO)[C@@H](O)[C@H]2O)c1N
inactive: max response (CRL-7250) -9.1% | max response (HEK293) -5.61% | max response (HaCat [1]) -15% | max response (NIH3T3) -10.7%

CC[N+](CC)(CC)CCOc1ccc(/C=C/c2ccccc2)cc1
active: Potency (CRL-7250) 1.06 µM | Potency (HEK293) 4.73 µM | Potency (HaCat [1]) 8.41 µM
inactive: max response (NIH3T3) -21.5%

O=c1cc[nH]c(=O)[nH]1
inactive: Potency (TAB109) | Potency (TAB113) | Potency (TAB165) | Potency (W2) | outcome (CRL-7250) | outcome (HEK293) | max response (HaCat [1]) -1.66% | max response (KB-3-1) 20.9% | outcome (NIH3T3)

CC(C)(C)C(=O)NCCCC(=O)O
inactive: Potency (TAB109) | Potency (TAB113) | Potency (TAB165) | Potency (W2) | max response (CRL-7250) -4.98% | outcome (HEK293) | max response (HaCat [1]) 4.53% | max response (KB-3-1) -0.595% | outcome (NIH3T3)

CCOC(=O)c1ccc(O)cc1
inactive: Potency (TAB109) | Potency (TAB113) | Potency (TAB165) | Potency (W2) | max response (CRL-7250) -1.17% | outcome (HEK293) | max response (HaCat [1]) -1.41% | max response (KB-3-1) -4.79% | outcome (NIH3T3)

O=C(Oc1ccccc1C(=O)O)c1ccccc1O
inactive: Potency (TAB109) | Potency (TAB113) | Potency (TAB165) | Potency (W2) | max response (CRL-7250) 4.21% | outcome (HEK293) | outcome (HaCat [1]) | outcome (NIH3T3) | outcome (HACAT [2])
